The source of these data is PubChem BioAssay (Tox21).

Molecules are shown by their SMILES. Inconclusive results are not listed. Active and inactive are the calls of the source. Unless noted, calls come from the whole dose curve; as a rule, active = well fitted curve in the direction sought with a large enough effect in the repeat runs; inconclusive = weak or mixed curves; inactive = no such curve, though single readings can be large; an effect the other way counts as inactive or inconclusive.

The target in experiment [1] is Aryl hydrocarbon receptor (Homo sapiens) (UniProt P35869). The experiment can be described thus: qHTS assay to identify small molecule that activate the aryl hydrocarbon receptor (AhR) signaling pathway (AID 743085).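 Note: HG2L7.5c1 human HepG2 liver cells with stably integrated DRE-driven firefly reporter; series mostly up to about 70 µM; nearly all actives have a fitted effect of over 15% in size.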 The method in brief: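 Luminescence (ONE-Glo) from a dioxin-responsive-element luciferase reporter in HG2L7.5c1 HepG2 cells after 24 hr compound exposure at 37C; viability measured by CellTiter-Fluor fluorescence beforehand.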
Sequence of Aryl hydrocarbon receptor (Homo sapiens) (P35869 whole entry, looked up): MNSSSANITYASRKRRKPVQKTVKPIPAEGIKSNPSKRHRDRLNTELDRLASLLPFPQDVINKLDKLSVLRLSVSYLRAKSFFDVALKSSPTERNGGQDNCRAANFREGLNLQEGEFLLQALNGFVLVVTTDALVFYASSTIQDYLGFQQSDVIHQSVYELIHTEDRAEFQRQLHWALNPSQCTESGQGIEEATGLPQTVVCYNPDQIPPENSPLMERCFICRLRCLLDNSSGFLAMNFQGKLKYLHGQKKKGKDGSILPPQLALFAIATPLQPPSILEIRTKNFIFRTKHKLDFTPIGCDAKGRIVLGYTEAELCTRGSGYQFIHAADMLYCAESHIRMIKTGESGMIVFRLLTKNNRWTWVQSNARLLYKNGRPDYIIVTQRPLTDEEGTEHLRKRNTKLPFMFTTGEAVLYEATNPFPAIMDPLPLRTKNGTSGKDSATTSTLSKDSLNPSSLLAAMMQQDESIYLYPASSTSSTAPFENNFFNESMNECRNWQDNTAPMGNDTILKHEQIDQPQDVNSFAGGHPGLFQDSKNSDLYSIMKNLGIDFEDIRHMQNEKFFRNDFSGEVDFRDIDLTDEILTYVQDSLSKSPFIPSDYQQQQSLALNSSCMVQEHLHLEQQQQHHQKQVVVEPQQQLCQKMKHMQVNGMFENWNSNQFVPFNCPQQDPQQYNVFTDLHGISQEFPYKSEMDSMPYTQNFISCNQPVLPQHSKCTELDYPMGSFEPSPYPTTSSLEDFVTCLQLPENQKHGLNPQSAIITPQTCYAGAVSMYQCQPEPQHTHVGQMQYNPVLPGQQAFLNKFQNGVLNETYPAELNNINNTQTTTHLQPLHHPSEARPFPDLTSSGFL

A short description of experiment [2]: qHTS assay to identify small molecule that activate the aryl hydrocarbon receptor (AhR) signaling pathway - cell viability counter screen (AID 743086).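 Note: HepG2 liver cells carrying the AhR DRE luciferase reporter; series mostly up to about 70 µM; nearly all actives have a fitted effect of over 45% in size.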 The essentials:
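Cytotoxicity counter screen: CellTiter-Fluor signal (30 min, 37 C) in 4000 HepG2 cells/well carrying the DRE-luciferase reporter, following 24 h compound exposure at 37 C.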

A short description of experiment [3]: qHTS assay for small molecule agonists of the antioxidant response element (ARE) signaling pathway (AID 743202; active = well fitted activation curve with a large enough effect in the signal ratio in the repeat runs, not every such curve was filed as active; the % refers to the signal ratio). The essentials: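 An ARE-responsive beta-lactamase gene stably integrated in HepG2 cells serves as reporter. After 5 h plating and 16 h compound incubation at 37 C, fluorescence of the B/G FRET substrate was measured.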
Experiment [4] in a line: qHTS assay for small molecule agonists of the antioxidant response element (ARE) signaling pathway - cell viability counter screen (AID 743203; calls by dose curve; note: nearly all actives have a fitted effect of over 55% in size). The method in brief: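 CellSensor ARE-bla HepG2 cells, 2,000 per well, rested 5 hrs at 37C/5% CO2, then exposed to compound in DMSO for 16 hrs; viability read as CellTiter-Glo luminescence after 30 min at room temperature, in the reporter wells.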

Experiment [5] is described as follows: qHTS assay for small molecule activators of the heat shock response signaling pathway - cell viability counter screen (AID 743209). Note: nearly all actives have a fitted effect of over 50% in size. Note: potency is the fitted concentration of half-maximal effect. The essentials:
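CellSensor HSE-bla HeLa cells, plated overnight at 37 C/5% CO2, were exposed to compounds in DMSO for 5 h at 37 C. Viability was then read in the same wells by CellTiter-Glo luminescence after 30 min at room temperature.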

Experiment [6] in a line: qHTS assay for small molecule activators of the heat shock response signaling pathway (AID 743210; active = well fitted activation curve with a large enough effect in the signal ratio in the repeat runs, with a control signal flat, not every such curve was filed as active; the % refers to the signal ratio;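 note: HeLa cells with beta-lactamase reporter driven by heat shock elements; series mostly up to about 63 µM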). The essentials:
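In HSE-bla HeLa cells, 5 h compound incubation (37 C) precedes addition of LiveBLAzer B/G substrate; after 2.5 h at room temperature, fluorescence intensity indicates reporter induction.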

The nature of experiment [7]: qHTS assay to identify small molecule agonists of the peroxisome proliferator-activated receptor delta (PPARd) signaling pathway - cell viability counter screen (AID 743211). Note: nearly all actives have a fitted effect of over 55% in size. The method in brief:
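Viability was measured as CellTiter-Glo luminescence (30 min, room temperature) in the same wells as the beta-lactamase readout. GeneBLAzer PPARd UAS-bla HEK293H cells received compound after 5 h plating and were incubated 17 h at 37 C.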

Experiment [8] in a line: qHTS assay to identify small molecule antagonists of the peroxisome proliferator-activated receptor delta (PPARd) signaling pathway - cell viability counter screen (AID 743213). Note: nearly all actives have a fitted effect of over 50% in size. The method in brief:
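HEK293H cells with the PPARd UAS-bla reporter, co-treated 17 h at 37 C with compounds and L165041 (300 nM final), were lysed with CellTiter-Glo. Luminescence indicated viable cell content.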

Experiment [9] addresses Bile acid receptor (Homo sapiens) (UniProt Q96RI1). Nature of the experiment: qHTS assay to identify small molecule antagonists of the farnesoid-X-receptor (FXR) signaling pathway (AID 743217; active = well fitted inhibition curve with a large enough effect in the signal ratio in the repeat runs, not every such curve was filed as active; the % refers to the signal ratio). The method in brief:
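FXR-UAS-bla HEK 293T cells pre-incubated 5 h at 37 °C, then exposed to compounds with chenodeoxycholic acid (50 uM final) for 16 h at 37 °C. Beta-lactamase reporter read by LiveBLAzer B/G FRET substrate fluorescence after 2 h at room temperature.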

The nature of experiment [10]: qHTS assay to identify small molecule agonists of the farnesoid-X-receptor (FXR) signaling pathway - cell viability counter screen (AID 743218). Note: nearly all actives have a fitted effect of over 45% in size. The method in brief: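 FXR-UAS-bla HEK 293T cells, plated 5 h at 37 C, were exposed to compounds for 16 h at 37 C. CellTiter-Glo was then added to the same wells as the bla readout; luminescence read after 30 min at room temperature.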

Experiment [11] concerns the target Bile acid receptor (Homo sapiens) (UniProt Q96RI1). Nature of the experiment: qHTS assay to identify small molecule agonists of the farnesoid-X-receptor (FXR) signaling pathway (AID 743220; active = well fitted activation curve with a large enough effect in the signal ratio in the repeat runs, not every such curve was filed as active; the % refers to the signal ratio). The essentials:
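Beta-lactamase reporter under UAS control in GeneBLAzer FXR HEK 293T cells (5000/well) measured with LiveBLAzer FRET substrate after 2 h at room temperature. Compound exposure lasted 16 h at 37C.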

The nature of experiment [12]: qHTS assay to identify small molecule antagonists of the farnesoid-X-receptor (FXR) signaling pathway - cell viability counter screen (AID 743221; active = well fitted cell-killing curve with a large enough effect in the repeat runs, not every such curve was filed as active; note: nearly all actives have a fitted effect of over 50% in size). The method in brief:
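Cytotoxicity counter screen run in the FXR-bla reporter wells: HEK 293T cells exposed to compound with 50 uM (final) chenodeoxycholic acid for 16 h, 37 C, then viability measured by CellTiter-Glo luminescence after 30 min, room temperature.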

Experiment [13] has as its target Vitamin D3 receptor (Homo sapiens) (UniProt P11473). Nature of the experiment: qHTS assay to identify small molecule agonists of the vitamin D receptor (VDR) signaling pathway (AID 743222; calls by dose curve). The essentials: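 VDR-bla cells were plated 4 h at 37C/5% CO2, then exposed to compounds in DMSO for 16 h. After LiveBLAzer B/G FRET substrate addition and 2 h at room temperature, beta-lactamase reporter fluorescence was read.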

For experiment [14] the target is unchanged. The experiment can be described thus: qHTS assay to identify small molecule antagonists of the vitamin D receptor (VDR) signaling pathway (AID 743223; active = well fitted inhibition curve with a large enough effect in the signal ratio in the repeat runs, not every such curve was filed as active; the % refers to the signal ratio). The essentials:
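Antagonist mode: compound added to VDR-bla cells alongside agonist 1alpha,25-dihydroxyvitamin D3 (3 nM final), incubation 16 h at 37C. Read-out is LiveBLAzer FRET fluorescence, 2 h at room temperature.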

Experiment [15] in a line: qHTS assay to identify small molecule agonists of the vitamin D receptor (VDR) signaling pathway - cell viability counter screen (AID 743224). Note: nearly all actives have a fitted effect of over 50% in size. Note: potency is the fitted concentration of half-maximal effect. The method in brief:
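VDR-bla cells were preincubated 4 h at 37C/5% CO2, then exposed to compounds for 16 h. After the 2 h room-temperature bla FRET read, CellTiter-Glo was added to the same wells and luminescence read after 30 min.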

For experiment [16], the target named is Peroxisome proliferator-activated receptor gamma (Homo sapiens) (UniProt P37231). Nature of the experiment: qHTS assay to identify small molecule antagonists of the peroxisome proliferator-activated receptor gamma (PPARg) signaling pathway (AID 743191; calls by dose curve; note: series mostly up to about 63 µM; nearly all actives have a fitted effect of over 30% in size). The essentials: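 Beta-lactamase reporter under UAS control in HEK293H PPARg-bla cells; compound treatment 17 h at 37C. Read-out: fluorescence intensity after 1 h room-temperature incubation with LiveBLAzer B/G FRET substrate.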
Sequence of Peroxisome proliferator-activated receptor gamma (Homo sapiens) (P37231 whole entry, looked up): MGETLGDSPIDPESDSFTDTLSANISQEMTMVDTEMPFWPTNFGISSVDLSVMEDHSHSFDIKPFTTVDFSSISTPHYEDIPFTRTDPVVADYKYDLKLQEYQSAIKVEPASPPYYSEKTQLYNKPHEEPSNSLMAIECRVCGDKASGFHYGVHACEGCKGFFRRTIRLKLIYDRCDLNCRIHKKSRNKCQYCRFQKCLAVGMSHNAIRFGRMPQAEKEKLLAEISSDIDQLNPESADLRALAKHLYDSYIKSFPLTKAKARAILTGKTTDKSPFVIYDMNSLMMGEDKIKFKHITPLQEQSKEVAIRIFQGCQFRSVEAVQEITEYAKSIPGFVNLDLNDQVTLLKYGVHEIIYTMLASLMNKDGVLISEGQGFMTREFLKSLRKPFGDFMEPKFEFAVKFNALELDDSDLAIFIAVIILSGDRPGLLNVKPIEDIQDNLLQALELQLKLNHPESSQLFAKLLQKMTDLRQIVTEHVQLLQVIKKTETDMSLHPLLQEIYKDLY

Experiment [17] can be described thus: qHTS assay to identify small molecule antagonists of the peroxisome proliferator-activated receptor gamma (PPARg) signaling pathway - cell viability counter screen (AID 743194). Note: nearly all actives have a fitted effect of over 55% in size. The note with it: Potency: co-treated with 50 nM rosiglitazone. The essentials: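 Viability was measured as CellTiter-Glo luminescence in GeneBLAzer PPARg UAS-bla HEK293H cells. These cells had been exposed 17 h at 37 C to compounds together with rosiglitazone at 50 nM final, with the beta-lactamase readout taken in the same wells.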

Experiment [18] concerns the target Peroxisome proliferator-activated receptor delta (Homo sapiens) (UniProt Q03181). Nature of the experiment: qHTS assay to identify small molecule agonists of the peroxisome proliferator-activated receptor delta (PPARd) signaling pathway (AID 743212; calls by dose curve). The essentials: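 HEK293H UAS-bla reporter cells, human PPARd system; compounds delivered in DMSO after 5 h plating, then at 37 C. Beta-lactamase FRET read, 2 h RT substrate step.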

Experiment [19] has the same target. Nature of the experiment: qHTS assay to identify small molecule antagonists of the peroxisome proliferator-activated receptor delta (PPARd) signaling pathway (AID 743215; active = well fitted inhibition curve with a large enough effect in the signal ratio in the repeat runs, not every such curve was filed as active; the % refers to the signal ratio;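 note: cells stimulated with agonist L165041 at 300 nM final during compound exposure; series mostly up to about 62 µM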). The essentials:
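PPARd UAS-bla HEK293H cells were pre-incubated 5 h at 37 C, then given test compounds in DMSO plus agonist L165041 (300 nM final). After 17 h at 37 C, beta-lactamase FRET substrate was added; fluorescence read after 2 h at room temperature.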

Experiment [20] has as its target Peroxisome proliferator-activated receptor gamma (Homo sapiens) (UniProt P37231). The experiment can be described thus: qHTS assay to identify small molecule agonists of the peroxisome proliferator-activated receptor gamma (PPARg) signaling pathway (AID 743094; active = well fitted activation curve with a large enough effect in the signal ratio in the repeat runs, not every such curve was filed as active; the % refers to the signal ratio). The essentials:
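GeneBLAzer PPARg UAS-bla HEK293H cells carrying a stably integrated beta-lactamase reporter were pre-incubated 5 h at 37C, then exposed to compounds in DMSO for 17 h at 37C; LiveBLAzer B/G FRET substrate was added for 1 h at room temperature and fluorescence read.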

Sequence of Vitamin D3 receptor (Homo sapiens) (P11473 whole entry, looked up): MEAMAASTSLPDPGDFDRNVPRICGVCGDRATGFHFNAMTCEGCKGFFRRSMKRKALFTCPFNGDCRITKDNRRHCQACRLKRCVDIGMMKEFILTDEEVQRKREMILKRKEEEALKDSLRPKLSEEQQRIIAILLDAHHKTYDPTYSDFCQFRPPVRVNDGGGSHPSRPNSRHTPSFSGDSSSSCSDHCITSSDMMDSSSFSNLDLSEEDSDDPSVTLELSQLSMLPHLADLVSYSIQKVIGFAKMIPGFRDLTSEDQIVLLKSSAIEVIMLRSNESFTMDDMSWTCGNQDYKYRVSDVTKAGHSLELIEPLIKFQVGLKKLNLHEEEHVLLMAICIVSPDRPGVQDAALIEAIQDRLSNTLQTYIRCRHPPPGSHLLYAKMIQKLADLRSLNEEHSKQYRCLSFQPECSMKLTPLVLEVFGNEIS
Sequence of Bile acid receptor (Homo sapiens) (Q96RI1 whole entry, looked up): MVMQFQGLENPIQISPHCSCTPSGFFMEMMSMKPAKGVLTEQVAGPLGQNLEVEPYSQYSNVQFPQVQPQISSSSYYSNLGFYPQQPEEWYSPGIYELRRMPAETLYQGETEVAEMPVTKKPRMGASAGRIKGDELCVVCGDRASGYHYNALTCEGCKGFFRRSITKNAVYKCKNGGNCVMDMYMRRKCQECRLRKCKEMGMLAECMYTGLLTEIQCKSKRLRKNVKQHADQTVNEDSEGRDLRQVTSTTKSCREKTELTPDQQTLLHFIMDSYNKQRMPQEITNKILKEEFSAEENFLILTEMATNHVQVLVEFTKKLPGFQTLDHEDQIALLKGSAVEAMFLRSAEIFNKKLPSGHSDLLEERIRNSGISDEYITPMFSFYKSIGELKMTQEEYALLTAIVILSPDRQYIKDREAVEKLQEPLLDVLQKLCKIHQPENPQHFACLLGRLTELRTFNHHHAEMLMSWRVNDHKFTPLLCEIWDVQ
Sequence of Peroxisome proliferator-activated receptor delta (Homo sapiens) (Q03181 whole entry, looked up): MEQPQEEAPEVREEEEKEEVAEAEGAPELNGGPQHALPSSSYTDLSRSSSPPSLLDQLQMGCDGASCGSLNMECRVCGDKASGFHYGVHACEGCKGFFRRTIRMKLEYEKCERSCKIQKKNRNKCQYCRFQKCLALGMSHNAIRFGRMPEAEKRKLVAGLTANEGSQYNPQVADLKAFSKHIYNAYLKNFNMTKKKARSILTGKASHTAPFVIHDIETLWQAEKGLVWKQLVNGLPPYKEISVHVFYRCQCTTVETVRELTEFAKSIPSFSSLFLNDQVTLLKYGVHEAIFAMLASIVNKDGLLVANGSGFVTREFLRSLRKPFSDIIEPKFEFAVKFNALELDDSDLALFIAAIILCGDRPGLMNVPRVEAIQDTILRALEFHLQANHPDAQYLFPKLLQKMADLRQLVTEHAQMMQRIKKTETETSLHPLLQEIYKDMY

As for `N#CCBr`, the Potency entry in experiment [1], in [3], in [4], in experiment [5], in [7] and in [9] was “inactive” in each case. Further, the Potency entry in experiment [10] and in experiment [15] was “inactive” in each case. Also, the compound was called inactive in [2], in [6], in [8], in [11], in experiment [12] and in [13]. Further, the compound was called inactive in experiment [14].
In the case of `Oc1c(Cl)cccc1Cl`, the Potency entry in experiment [1], in experiment [16], in experiment [17], in experiment [4], in experiment [5] and in [7] was “inactive” throughout. The Potency result in experiment [10] and in experiment [15] was “inactive” throughout. Besides, the compound was called inactive in experiment [6], in [18], in [8], in experiment [19], in experiment [12] and in experiment [14].
Take `CNC(=O)Oc1cccc(C(C)C)c1`: the Potency result in experiment [1], in [17], in experiment [3], in experiment [5], in experiment [7] and in [10] was “inactive” each time. Further, the Potency result in [15] was “inactive”. Further, the outcome in experiment [2], in experiment [6], in [8], in [12], in experiment [13] and in experiment [14] was inactive.
`O=C1OC(c2ccc(O)c(S(=O)(=O)O)c2)(c2ccc(O)c(S(=O)(=O)O)c2)c2c(Br)c(Br)c(Br)c(Br)c21`: the Potency entry in experiment [1], in experiment [16], in [17], in experiment [4], in [5] and in [7] was “inactive” in each case. The Potency entry in experiment [10] and in experiment [15] was “inactive” in each case. Besides, the outcome in experiment [6], in experiment [8], in experiment [11], in experiment [12] and in experiment [13] was inactive.
As to `C[C@@H]1CN(C2CCC(C#N)(c3ccc(F)cc3)CC2)CC[C@]1(C(=O)O)c1ccccc1` (stereo not given in full), the Potency entry in experiment [1], in experiment [16], in [17], in [3], in [4] and in [5] was “inactive” throughout. In addition, the Potency entry in [7], in experiment [9] and in experiment [15] was “inactive” throughout. Also, the compound was classed as inactive in experiment [20], in experiment [6], in experiment [8], in experiment [11], in experiment [12] and in [13]. In addition, the outcome in experiment [14] was inactive.
Take `C=CCC1=C(C)[C@@H](OC(=O)[C@@H]2[C@@H](C=C(C)C)C2(C)C)CC1=O`: the Potency entry in experiment [1] and in [4] was “inactive” each time. For the same compound, the outcome in experiment [2], in experiment [8], in [12] and in experiment [13] was inactive. Moreover, the Potency in experiment [5] is 49 µM (active); in experiment [15] it was 38.9 µM (active).
Consider `CC1(C)COP(Oc2ccccc2)OC1`, for which the Potency entry in [1], in experiment [17], in [4], in experiment [5], in [7] and in experiment [9] was “inactive” each time. In addition, the Potency result in [10] and in [15] was “inactive” each time. For the same compound, the compound was called inactive in [2], in [6], in experiment [18], in [8], in experiment [19] and in experiment [11]. The call in experiment [12] and in [14] was inactive.
On to `OCCSCSCCO`, for which the Potency result in experiment [1], in experiment [16], in experiment [17], in experiment [4], in experiment [5] and in [7] was “inactive” each time. Also, the Potency entry in experiment [10] and in [15] was “inactive” in each case. The result in experiment [6], in experiment [18], in experiment [8], in experiment [19], in [12] and in experiment [13] was inactive. Also, the outcome in experiment [14] was inactive.
